# Source: PubChem
# CYP2C19 act = activators of human cytochrome P450 2C19; P33261; recombinant CYP2C19, luciferin-H EGE luminescence; hits give high values; 0 = fully inhibited enzyme, 1 = untreated enzyme; activation factor at 5 µM; 96,000 tested, under 10 active; AID 1025;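 active means activation factor of at least 2 at 5 µM in the primary screen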;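 further: 0 = wells with 2.5 mM tranylcypromine and 1 = vehicle-only wells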
# Target sequence (P33261 whole entry, looked up): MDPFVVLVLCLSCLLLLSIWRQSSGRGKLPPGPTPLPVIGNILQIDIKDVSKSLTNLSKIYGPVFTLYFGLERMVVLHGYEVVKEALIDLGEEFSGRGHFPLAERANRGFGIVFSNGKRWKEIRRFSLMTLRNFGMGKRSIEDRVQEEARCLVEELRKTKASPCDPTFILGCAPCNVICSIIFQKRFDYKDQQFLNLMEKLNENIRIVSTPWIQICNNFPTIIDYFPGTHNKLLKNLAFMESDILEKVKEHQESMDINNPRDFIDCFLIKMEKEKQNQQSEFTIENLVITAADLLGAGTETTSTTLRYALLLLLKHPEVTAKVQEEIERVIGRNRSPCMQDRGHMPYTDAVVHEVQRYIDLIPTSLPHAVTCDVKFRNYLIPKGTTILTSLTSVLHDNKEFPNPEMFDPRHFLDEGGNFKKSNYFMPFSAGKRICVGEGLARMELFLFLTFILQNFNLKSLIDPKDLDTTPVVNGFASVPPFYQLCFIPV
# CYP2C19 inh = inhibitors of human CYP2C19; AID 778; CYP2C19 Supersomes, luciferin-H EGE luminescence, 30 min; inhibition, % at 5 µM; 96,000 tested, 21% active;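 active means CYP2C19 inhibition above a set limit at 5 µM in the primary screen, cut at about 50% in these data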;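 further: plate controls were negative control wells for no effect and 2.5 mM tranylcypromine positive control for full effect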
# CYP2C9 inhib = blocks human cytochrome P450 2C9; CYP2C9 Supersomes, luciferin-H conversion, luminescence; inhibition, % at 5 µM; 96,000 tested, 20% active; AID 777;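 active means blocking of liver enzyme CYP2C9 beyond about 50% at 5 µM, limit read from the data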
# CYP2C9 act = CYP2C9 (human) activation | P11712 | recombinant CYP2C9, luciferin-H conversion, luminescence; hits give high values; factor 1 = untreated enzyme, 0 = blocked | activation factor at 5 µM | 96,000 tested, 1.4% active;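 active means activation factor of 2 or more for CYP2C9 at a 5 µM dose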;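 further: 0 = sulfaphenazole-blocked wells and 1 = vehicle-only wells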
# Cav32 inh = inhibitors of human Cav3.2 T-type calcium channel. B-score at 10 µM. 100,000 tested, 4% active. O95180. Cav3.2-expressing cells, Fluo-4 calcium fluorescence FDSS; hits give low values;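 active means single-dose well whose peak fluorescence ratio is a statistical outlier from its plate by either plate-standardised score or position-corrected B-score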
# * marks the source's active call; other numbers are inactive results; · = no result shown. Shown are actives, neighbours in structure and some others; about 27% of the full set was active somewhere.
SMILES,CYP2C19 act,CYP2C19 inh,CYP2C9 inhib,CYP2C9 act,Cav32 inh
Cc1ccsc1C(=O)OCC(=O)N1CCOCC1,1,3.6,-6.9,1.1,0.234
O=C1CSc2ccccc2N1Cc1ccc(F)cc1,0.3,68.9*,70.5*,0.3,-0.446
O=C(NCC(=O)N(Cc1cccs1)C(C(=O)NC1CCCCC1)c1cccnc1)c1ccco1 (centres undefined),·,·,·,·,-0.0774
CCNc1nc(N)c(C(=O)c2ccc(Cl)s2)s1,0.2,83.4*,54.2*,0.5,0.0464
NC(=O)C1CCN(c2oc(-c3ccccc3F)nc2S(=O)(=O)c2ccc(Cl)cc2)CC1,0.5,51.9*,29.1,0.7,-0.0382
Cc1noc(C)c1CSc1nc2ccccc2n1C,0.1,88.7*,62.5*,0.4,1.14
CCOc1ccc(NS(=O)(=O)c2ccc(N)cc2)cc1,0.5,53.7*,69.8*,0.3,-0.277
CC1CCN(CCCOc2ccc(OCc3ccccc3)cc2)CC1,0.8,20.4,9.8,0.9,-3.38
Cc1cc(NC(=O)C2CCCN(S(=O)(=O)c3cnc[nH]3)C2)ccc1Br (centres undefined),0,96.8*,94.1*,0.1,0.694
C[C@H]1O[C@H]1P(=O)(O)O,·,·,·,·,-1.42
OC(CN1CCN(c2ccccn2)CC1)Cn1c2ccc(Cl)cc2c2cc(Cl)ccc21 (centres undefined),0.8,21.1,-4.9,1,-1.45
CCc1nnc2n1N=C(c1ccc(OC)cc1)CS2,·,·,·,·,0.156
O=C(CS(=O)c1cccc(Cl)c1)Nc1ccccc1Cl (centres undefined),0.4,59.7*,-161.6,2.6*,0.0155
CCN(CC(=O)Nc1ccc2c(c1)OCCO2)CC(=O)Nc1cc(C)on1,0.7,31.8,37.5,0.6,0.117
COCC(=O)NCc1ccc2c(c1)OCO2,1.1,-12.0,-7.3,1.1,0.386
CCCN(CCC)c1nc(NC2CCN(C(=O)OCC)CC2)nc(OC)n1,0.7,31.0,48.6,0.5,-11.2*
CC[n+]1c(/C=C/C=C/N(C(C)=O)c2ccccc2)sc2ccccc21,·,·,·,·,-4.58*
CC(=O)N(C)c1ccc(NS(=O)(=O)Cc2ccccc2)cc1,0.9,6.1,-1.3,1,0.278
Cc1sc(-c2ccncc2)nc1OC(=O)c1ccc(Cl)cc1,0.1,90.5*,88.5*,0.1,-0.0421
Cc1ccc(C2NC(=O)NC3=C2CCc2ccccc23)cc1 (centres undefined),0.1,94.9*,32.7,0.7,-0.143
O=C(Cc1ccccc1)NC(=S)Nc1cccc(C(F)(F)F)c1,1,2.4,13.1,0.9,·
Fc1cccc(Cl)c1Cn1nnc(-c2ccc3c(c2)OCO3)n1,0.5,46.8,31.5,0.7,-3.03
Cc1nc(NC(=O)CSc2nnnn2C)sc1C,·,·,·,·,-0.167
O=C(c1ccco1)N1CCN(c2ccc(S(=O)(=O)N3CCCC3)cc2)CC1,1.1,-12.4,13.9,0.9,1.48
Cc1ccc(NC(=O)C(=O)NCc2ccc(/C=C(/C#N)C(=O)NCc3cccnc3)o2)cc1,0.9,12.1,58.4*,0.4,1.01
SMILES,CYP2C19 act,CYP2C19 inh,CYP2C9 inhib,CYP2C9 act,Cav32 inh
COc1cccc(-c2ncc3ccccn23)c1,·,·,·,·,0.198
CCOC(=O)c1oc2ccc(S(=O)(=O)n3nc(-c4ccc(OC)cc4)cc3N)cc2c1C,1,1.9,100.0*,0,·
COc1ccccc1OCCSc1nnc(C)n1-c1ccccc1,0.2,77.4*,-41.9,1.4,1.88
COc1ccc(S(=O)(=O)NCCSCc2ccco2)cc1C,·,·,·,·,-2.78
O=C(Nc1ccccc1)ON=C1c2ccccc2-c2ccccc21,0.8,23.3,72.0*,0.3,-1.95
O=C(Nc1nc(-c2ccc(S(=O)(=O)N3CCCCCC3)cc2)cs1)c1ccccc1,0.8,23.6,71.7*,0.3,-0.753
CCOc1ccc(Br)cc1S(=O)(=O)NCCN(C)C,1.1,-14.5,-7.9,1.1,0.86
CN(C)c1ccc(CNc2ccc3c(c2)ncn3C)cc1,0.3,69.8*,1.8,1,0.511
N#CC1=C(N)SC(N)=C(C#N)C1c1ccnc2ccccc12,0.8,23.7,69.5*,0.3,0.555
CCN1CCN(C(c2cccs2)C(C)NC(=O)C(C)C)CC1 (centres undefined),·,·,·,·,0.773
O=C(NCc1ccccc1)c1ccc(C2SCC(=O)N2Cc2ccccc2)cc1 (centres undefined),·,·,·,·,-1.32
COc1ccc(N2C(=O)c3ccc(NC(C)=O)cc3C2=O)cc1,0.9,11.8,55.4*,0.4,0.564
Cc1c(C#N)c(NC(=O)c2cccc(Cl)c2)n(Cc2ccccc2)c1C,1,-1.2,3.0,1,-0.983
CCSc1nc2sc3c(c2c(=O)n1CC)CC(C)(C)OC3,1,2.7,14.9,0.9,-0.177
Cc1cc(C)n(-c2nc(NCCC(C)C)c3c4c(sc3n2)COC(C)(C)C4)n1,0.9,9.2,30.5,0.7,·
O=C(NC1(C(F)(F)F)NC(=O)N(Cc2ccccc2)C1=O)c1cccs1 (centres undefined),·,·,·,·,2.05
O=C(CSc1nnc(CN2CCOCC2)n1-c1ccccc1)N1CCc2ccccc21,0.7,26.7,63.3*,0.4,0.424
COC(=O)C1=C(C)N(CC2CCCO2)C(=O)C1 (centres undefined),0.8,16.7,24.5,0.8,-0.0717
Cc1ccc(CNC(=O)c2ccc(NS(=O)(=O)c3c(C)noc3C)cc2)cc1,1,3.6,69.8*,0.3,·
c1coc(CNc2c3c(nc4ncnn24)CCC3)c1,1.1,-6.8,88.0*,0.1,0.881
O=C(CSc1nnc(-c2ccccn2)n1Cc1ccco1)c1ccccc1,1,-0.9,51.2*,0.5,-0.327
CC(C)CC(c1nnnn1C(C)C)N1CCN(c2cccc(Cl)c2)CC1 (centres undefined),0.9,7.5,36.3,0.6,-3.51*
COc1cc(NC(=O)Cn2nc(Cc3cccnc3)c3ccccc3c2=O)cc(OC)c1OC,0.5,54.3*,61.6*,0.4,1.61
